Test results from PubChem BioAssay AID868 (SRMLSC, 2007).
Among all 190,000 compounds or so, about 3,500 (1.8%) were called active.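 The calls were made as follows: active = inhibition above a set limit, 3 SD over mean compound inhibition (cut at about 8.4% in these data); inactive = the rest.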 The full list was thinned out, with actives kept by preference.

experiment: RAM signaling blockers in budding yeast – dse1pr::URA3 reporter, 5-FOA selection, primary screen (AID 868);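 also: 0% = DMSO-only wells with no growth and 100% = 10 µM 1-NA-PP1 full growth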; conditions: S. cerevisiae dse1pr::URA3 reporter, 5-FOA growth OD615, 2 d; at 50 µM; stronger effect = higher value; analog-sensitive cbk1-as2 kinase mutant strain

| SMILES | inhibition |
| --- | --- |
| NC(=O)COC(=O)c1cc(S(=O)(=O)N2CCN(c3ccccc3)CC2)ccc1Cl | 5.02% (inactive) |
| FC(F)(F)c1cccc(Cc2noc(CN3CCC(N4CCCCC4)CC3)n2)c1 | 0.6% (inactive) |
| Cc1ccc(-c2nn(-c3ccccc3)cc2/C=C/C(=O)Nc2cccc(S(N)(=O)=O)c2)cc1 | 4.87% (inactive) |
| Cc1cc(C)n(-c2ccc3nncn3n2)n1 | 1.87% (inactive) |
| COc1ccc(/C=C/C(=O)c2ccc(NS(=O)(=O)c3ccc(C)cc3)cc2)cc1O | 11.1% (active) |
| Cc1cc(C2=NNC(=Nc3ccc(S(=O)(=O)N4CCOCC4)cc3)SC2)c(C)n1CC1CCCO1 (stereo not drawn) | 5.9% (inactive) |
| CCCCN(C(=O)c1ccc(OC(F)(F)F)cc1)c1c(N)n(CCC)c(=O)[nH]c1=O | 1.93% (inactive) |
| OCC(CO)(CO)NCc1ccc(-c2ccccc2)cc1 | 1.38% (inactive) |
| Cc1cccn2c(CN(C)C3CCCc4ccccc43)c(C(=O)N3CCOCC3)nc12 (stereo not drawn) | 1.88% (inactive) |
| Nc1ncnc(Nc2cccc(Cl)c2Cl)n1 | 0.27% (inactive) |
| COC(=O)CCSc1cc([N+](=O)[O-])cc2c1c(C1OCCS1)nn2-c1ccccc1 (stereo not drawn) | 17.6% (active) |
| O=C(COC(=O)c1cnccn1)Nc1cccc2ccccc12 | -0.14% (inactive) |
| COc1ccc(-c2ccc(CCC(=O)O)n2NC(=O)c2ccc(C(C)(C)C)cc2)cc1 | 5.38% (inactive) |
| CCOC(=O)CSC1=C(C#N)C(c2sccc2C)CC(=O)N1 (stereo not drawn) | 0% (inactive) |
| O=C(COc1ccccc1)Nc1ccc(N2CCN(C(=O)c3cccs3)CC2)cc1 | 6.82% (inactive) |
| COc1c(Br)cc2c(C)c(C(=O)N3CCOCC3)oc2c1Br | 13.5% (active) |
| COCc1c(N)c(C)nc(Cl)c1C#N | 0.6% (inactive) |
| O=C(CSc1nc2ccccc2o1)N1c2ccccc2Sc2ccc(Cl)cc21 | 3.58% (inactive) |
| FC(F)(F)c1cnc(Oc2ccccc2-c2nnc(-c3ccc(Cl)cc3)o2)c(Cl)c1 | 4.37% (inactive) |
| Cc1cc2ccccc2n1CCC(=O)O | -0.54% (inactive) |
| CN1CCN(S(=O)(=O)c2cccc(C(=O)N3CCc4ccccc43)c2)CC1 | 1.24% (inactive) |
| COc1cc(/C=N/O)cc(Br)c1OCc1cccc(Cl)c1 | 9.47% (active) |
| Cn1c(=O)c(Sc2ccc(Cl)cc2)c(O)c2ccccc21 | 1.1% (inactive) |
| COc1ccc(C(=O)C[n+]2ccc(C)cc2)cc1 | 0.48% (inactive) |
| CSCc1ccc(C(=O)Nc2cc(C)cc(C)c2)cc1 | 10.7% (active) |
| CCN(CC)C(=O)C(=O)Nc1cccc(Br)c1 | 1.63% (inactive) |
| Nc1nc(SCc2ccccc2Cl)n[nH]1 | 2.44% (inactive) |
| Cc1ccc(-n2c(O)c(C=Nc3ccc(S(=O)(=O)Nc4ncccn4)cc3)c3ccccc3c2=O)cc1C | 7.54% (inactive) |
